Assay outcomes from PubChem BioAssay.
The list is not random: actives were taken first. Their share in the collection is about 5.7%.
ATXN2 expr inh: reduces ATXN2 reporter expression in HEK-293 cells | HEK-293 ATXN2-luciferase reporter, luminescence, 24 h | Potency, µM (titrated, usually from 57 µM), for the others: at the highest dose activity change, negative = inhibition, usual class: inhibitors | hit rate 0.72% among 360,000 | AID 1745845; note: potency is the fitted concentration of half-maximal effect; % is set by controls: 0 for no effect and ±100 for the full control effect; nearly all actives have a fitted effect of over 55% in size
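ATXN2-luciferase reporter cells (luciferase flanked by upstream and downstream ATXN2 gene portions) were treated 24 h at 37 °C with compounds at up to 57 uM. SteadyGlo luminescence gave expression; GF-AFC fluorescence gave viability.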
IL-1B inflam inh: inflammasome signaling inhibition, IL-1 beta readout; hit rate 4.7% among 360,000; THP-1 LPS/ATP IL-1B secretion, AlphaLISA, 16 h; active compounds read low; activity change, % at 57.5 µM; in the data active = activity change below about -50%; inconclusive = mostly about -30% to -49%; note: % is set by controls: 0 for no effect and ±100 for the full control effect
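THP-1 cells pretreated 1 hr with compounds (up to 57.5 uM final), then stimulated with LPS (250 ng/mL final) plus ATP (1.25 mM final); secreted IL-1B measured by AlphaLISA after 16 hr, decreased signal indicating inhibition.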
S2 tox: reduces viability in counter-screen for ATXN expression inhibitors | S2 cells (HEK-293 line with an ATXN2-luciferase reporter) viability, CellTiter-Fluor protease fluorescence, 24 h | Potency, µM (top dose mostly 56.7 µM), usual class: cytotoxic | hit rate 0.49% among 400,000 | AID 651635; note: potency is the fitted concentration of half-maximal effect; nearly all actives have a fitted effect of over 40% in size
TGFb inhibitor: TGF-b pathway inhibition | Potency, µM (doses to about 46.1 µM), without a hit: top-dose activity, negative = inhibition, actives largely listed as inhibitors | HepG2 CAGA-GFP TGF-b/SMAD3 reporter, GFP fluorescence, 18 h; TGF-beta stimulated, 500 pg/mL final | AID 588855 | hit rate 1.2% among 410,000; note: potency is the fitted concentration of half-maximal effect; % is set by controls: 0 for no effect and ±100 for the full control effect; nearly all actives have a fitted effect of over 65% in size
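Per well, imaged GFP fluorescence of HEPG2 CAGA-GFP cells gives the signal; cells get compound, then TGF-beta (500 pg/mL final), 18 h at 37 degrees C; %Activity versus -TGF-beta and +DMSO controls.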
HepG2 viability: HepG2 cytotoxicity, counter-screen for TGF-b inhibitors. hit rate 0.76% among 410,000. HepG2 CAGA-GFP viability, ATP luminescence, 18 h. Potency, µM (top dose mostly 46.1 µM), for the others: top-dose activity change, negative = cytotoxicity, actives largely listed as cytotoxic; note: potency is the fitted concentration of half-maximal effect
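HepG2 CAGA-GFP cells (1000/well, DMEM with 1% FBS) received compound, then TGF-beta at 500 pg/mL final, and were incubated 18 hours at 37 degrees C. Viability was read by CellTiter-Glo luminescence. Media-only wells were set as complete cell-killing and DMSO as no toxicity.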
* hit, by the source's call; i = inactive; ? = inconclusive; . = not tested or not shown; ! = a repeat was not active; [ ] = remark or other dose. Unless noted, calls come from the whole dose curve; as a rule, active = well fitted curve in the direction sought with a large enough effect; inconclusive = small, poorly fitted or top-dose-only effect, or another doubt; inactive = no such curve, though single readings can be large; an effect the other way counts as inactive or inconclusive.

SMILES	ATXN2 expr inh	IL-1B inflam inh	S2 tox	TGFb inhibitor	HepG2 viability
COc1c(Cl)cc(C(=O)N(Cc2ccc(C)o2)C2CCS(=O)(=O)C2)cc1Cl (stereo not drawn)	7%	.	i	-21%	-21%
CC(C)c1ccc(C2c3c(-c4ccccc4O)n[nH]c3C(=O)N2Cc2ccncc2)cc1 (stereo not drawn)	-8%	.	32µM*	?	-54%
Cc1cc(O)c2c(C)c(CC(=O)NCc3ccccc3Cl)c(=O)oc2c1	3%	.	i	-4%	-7%
O=C(Nc1ccc(-c2cscn2)cc1)C1CCCN(Cc2ccccc2)C1 (stereo not drawn)	-3%	15	i	-25%	-6%
O=C(Nc1ccc2nc(-c3ccc(Br)o3)[nH]c2c1)c1cccs1	-6%	-76*	?	5%	-39%
Oc1ccc(/C=N/Nc2cc(N3CCOCC3)nc(N3CCOCC3)n2)cc1	-31%	?	i	27%	-44%
O=C(Nc1ccc(CN2CCOCC2)cc1)c1ccc(Cl)cc1Cl	-9%	0	i	?	-72%
O=C(Nc1ccc(CN2CCOCC2)cc1)c1cc2ccccc2o1	7%	-11	i	-1%	-6%
O=C1COc2ccc(C(=O)CCl)cc2N1	14%	-90*	i	?	-55%
COc1cccc(C(=O)C2CCCN(Cc3ccc(OC)c(Cn4cncn4)c3)C2)c1 (stereo not drawn)	-14%	-4	i	?	-15%
CCN(CC)CCNC(=O)c1cc2c(=O)n(C)c3ccccc3c2n1C	?	?	?	-9%	-11%
O=C(COc1cccc2ccccc12)Nc1cc(Cl)ccc1C(=O)O	0%	-53*	i	0%	-31%
COc1ccc(N=C2S/C(=C\c3ccc(Cl)c([N+](=O)[O-])c3)C(=O)N2CCN(C)C)cc1	.	-61*	10µM*	?	-133%
Cc1ccc(O)c(-c2cc3ccccc3[nH]2)c1	51%	-13	i	16µM*	-64%
CCC(C)Sc1ccc([C@@H]2[C@@H]3C(=O)N(C)C(=O)[C@@H]3[C@]3(C(=O)OC)CCCCN23)cc1OC (stereo partly drawn)	-6%	0	i	1%	-11%
COc1ccc(-n2ncc(N(C)n3cccc3)c(Cl)c2=O)cc1	12%	-14	i	-13%	3%
O=C(O)c1cccc(COc2ccc(CO)cc2Cl)c1	0.28µM*	0	i	-11%	-24%
CCOC(=O)c1c(NC(=O)CCN2CCOCC2)sc(C)c1-c1ccccc1	-22%	-78*	i	-22%	-11%
S=C1SCN(Cc2cccnc2)CN1Cc1ccccc1	?	-107*	?	?	0%
CN(Cc1ccccc1)C1=CC(=[N+]2CCCC2)CC(C)(C)C1	?	-52*	i	?	-11%
Cc1ccccc1Nc1cccc2nonc12	0%	-52*	.	0%	-42%
Cc1cc(S(=O)(=O)Nc2ccc3oc4c(c3c2)CCCC4)ccc1Cl	?	.	?	16µM*	-98%
COc1ccc(C)cc1Nc1nc(N)c2cc(OC)c(OC)cc2n1	?	-92*	?	?	-170%
Cc1cccc(CSc2cn(CC(=O)N3CCCC3)c3ccccc23)c1	.	.	.	?	-44%
Cc1cc(C)n(-c2cccc(C(=O)NCC3Cc4cccc(-c5cccnc5)c4O3)c2)n1 (stereo not drawn)	.	.	i	.	.
SMILES	ATXN2 expr inh	IL-1B inflam inh	S2 tox	TGFb inhibitor	HepG2 viability
Cc1ccc(Cn2nnc3c(=O)[nH]c(C4CCN(S(=O)(=O)c5ccccc5F)CC4)nc32)cc1	?	-61*	i	?	13%
CC(C)CC(CSc1ccc(Br)cc1)N1CCN(CCc2ccccc2)CCC1=O (stereo not drawn)	.	.	.	0%	-1%
O=C(N/N=C/c1cn(-c2ccccc2)nc1-c1cc2ccccc2o1)c1ccccc1Br	53%	1	i	1%	-3%
COc1ccccc1N1CCN(CC(O)COc2cc(OC)c(OC)c(OC)c2)CC1 (stereo not drawn)	-4%	.	i	.	.
C=CC(=O)Nc1cccc(Oc2cc(Cl)nc3[nH]ccc23)c1	?	-72*	18µM*	?	-21%
COc1ccccc1CNc1nccn(-c2ccccc2)c1=O	32%	.	i	0%	-1%
Cc1cc(C)nc(N/N=C/c2ccccc2)n1	28%	10	i	5%	-14%
CN1C(=O)c2ccccc2Sc2ccc(NC(=O)NCc3cccc(Cl)c3)cc21	.	.	.	10µM*	-57%
COc1ccc(CCNCC(=O)Nc2ccc(C)c(S(=O)(=O)N(C)C)c2)cc1	-32%	-76*	i	-5%	-11%
NC(=O)c1cc(-c2ccccc2)nc(N2CCOCC2)n1	-1%	-50*	i	11%	-56%
COc1ccc(C)cc1NC(=O)C1CCN(S(=O)(=O)c2ccc3[nH]c4c(c3c2)CCCCC4)CC1	.	.	.	?	15%
CC(=O)c1ccc(NC(=O)C2=CC(c3ccc(C)cc3)=NS(=O)(=O)N2C)cc1	-23%	.	?	?	-17%
Cc1c(C(=O)N2CCCC(C)C2)sc2ncnc(NCCN3CCCCC3)c12 (stereo not drawn)	.	.	i	.	.
C/C(=N\NC(=O)c1cc(C)nc2ccccc12)c1ccccn1	?	143	?	4µM*	-37%
COc1ccc(C)c2sc(N(CCN(C)C)C(=O)/C=C/c3cccs3)nc12	?	-71*	?	?	11µM*
O=S(=O)(c1ccc2c(c1)OCCO2)N1CCC(c2nc3ccccc3[nH]2)CC1	-22%	-5	i	-19%	-19%
CCCCN(C)C(=O)c1oc2ccc(S(=O)(=O)N3CCCCCC3)cc2c1C	?	-68*	i	?	-47%
Cc1cc(NC(=O)CSc2nc(C3CCCCC3)nc3ccccc23)no1	-17%	-29	i	17%	-5%
CCOC(=O)c1cnc2ccc(C)cc2c1Sc1ccc(F)cc1	16%	-12	i	?	-28%
Nc1c(C(=O)Nc2cccc(C(=O)O)c2)sc2nc3c(cc12)CCCC3	4µM*	5	i	2%	8%
O=S(=O)(NCCCCNS(=O)(=O)c1cccc2cccnc12)c1cccc2cccnc12	.	.	.	-1%	-3%
Cc1ccc(NC(=O)c2sc3nc(CCl)[nH]c(=O)c3c2C)c(C)c1	53%	-87*	i	0%	-1%
O=C(Cc1cccc2ccccc12)NCCOc1ccccc1F	-11%	-84*	i	-18%	-1%
